GoLoco inh red: qHTS Assay for Inhibitors of RGS12 GoLoco Motif Activity (Red Fluorophore) | Guanine nucleotide-binding protein G(i) subunit alpha-1 (Homo sapiens), P63096 | Gai1:RGS12 GoLoco peptide FP, rhodamine, 10 min | Potency, µM (doses to about 61.6 µM), inactives show at the top dose activity, negative = inhibition, usual class: inhibitors | 0.44% of 230,000 active; active = well fitted inhibition curve with a large enough effect, not every such curve was filed as active; inactive = no such curve, though single readings can be large or run the other way; also: potency is read from the fitted curve at half-maximal effect; nearly all actives have a fitted effect of over 30% in size
Target sequence (P63096 whole entry, looked up): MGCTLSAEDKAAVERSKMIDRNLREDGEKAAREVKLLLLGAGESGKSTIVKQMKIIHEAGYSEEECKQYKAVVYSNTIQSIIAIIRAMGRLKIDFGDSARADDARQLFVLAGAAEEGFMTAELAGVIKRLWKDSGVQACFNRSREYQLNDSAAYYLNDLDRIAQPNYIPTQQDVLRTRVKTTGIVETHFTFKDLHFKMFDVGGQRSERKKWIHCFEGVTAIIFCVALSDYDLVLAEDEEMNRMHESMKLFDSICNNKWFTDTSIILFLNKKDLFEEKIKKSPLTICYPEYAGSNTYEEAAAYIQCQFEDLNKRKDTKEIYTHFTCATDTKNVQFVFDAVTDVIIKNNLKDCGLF
Coupling enz: qHTS Assay for Inhibitors of Fructose-1,6-bisphosphate Aldolase from Giardia Lamblia: Coupling assay counterscreen; coupling enzyme system counterscreen, AmpLite Red fluorescence; activity change, negative = inhibition, % at 58.2 µM, hits read low; 0.67% of 290,000 active; in the data active = activity change below about -30%
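First, compound is pin-transferred into glyceraldehyde-3-phosphate coupling-enzyme reagent at 57.5 uM final and held 10 min at RT. Next, substrate, coupling system and AmpLite Red are added. After 20 min RT, fluorescence (525/598 nm) is read.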
ALDH1A1 inh: qHTS Assay for Inhibitors of Aldehyde Dehydrogenase 1 (ALDH1A1) | Purified ALDH1A1, NADH fluorescence, propionaldehyde substrate | Potency, µM (highest dose often 75.3 µM), inactives show at the highest dose activity, negative = inhibition, usual class: inhibitors | 7.3% of 220,000 active;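 also: potency is read from the fitted curve at half-maximal effect; plate controls were no enzyme wells and a reference inhibitor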
Sfp PPTase inh: qHTS Assay for Inhibitors of Bacillus subtilis Sfp phosphopantetheinyl transferase (PPTase). 4'-phosphopantetheinyl transferase ffp (Bacillus subtilis), Q9F4F7. Biochemical Sfp PPTase activity, qHTS. Potency, µM, for inactives: largest response in the series, negative = inhibition, hits mostly inhibitors. 3.5% of 310,000 active. AID 1490, 2009; active = well fitted curve in the direction sought with a large enough effect; inconclusive = small, poorly fitted or top-dose-only effect, or another doubt; inactive = no such curve, though single readings can be large; an effect the other way counts as inactive or inconclusive;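 also: the enzyme is Sfp with the accession as filed and its product quenches rhodamine fluorescence; potency is read from the fitted curve at half-maximal effect; 0% = enzyme reaction without inhibitor and -100% = no enzyme wells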
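Compounds were incubated with enzyme (final 15 nM) for 15 min at room temperature before substrate addition started the reaction. Fluorescence at 525 nm excitation, 598 nm emission was recorded immediately and after 30 minutes.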
NPSR antag: qHTS Assay for Antagonists of the Neuropeptide S Receptor: cAMP Signal Transduction; CHO-NPSR cells, cAMP TR-FRET, antagonist mode; Potency, µM (doses to about 38.3 µM), without a hit: top-dose activity change, negative = inhibition, actives largely listed as inhibitors; 1% of 220,000 active; active = well fitted curve in the direction sought with a large enough effect; inconclusive = small, poorly fitted or top-dose-only effect, or another doubt; inactive = no such curve, though single readings can be large; an effect the other way counts as inactive or inconclusive; also: potency is read from the fitted curve at half-maximal effect; nearly all actives have a fitted effect of over 50% in size
JMJD2E inh: qHTS Assay for Inhibitors of Human Jumonji Domain Containing 2E (JMJD2E) | Lysine-specific demethylase 4E (Homo sapiens), B2RXH2 | JMJD2E catalytic domain, FDH-coupled NADH fluorescence (FDH is formaldehyde dehydrogenase) | Potency, µM (top dose mostly 57.1 µM), for the others: at the highest dose activity change, negative = inhibition, hits mostly inhibitors | 1.6% of 230,000 active | AID 2147, 2009;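 also: potency is read from the fitted curve at half-maximal effect; 0% = wells with enzyme and -100% = buffer wells without enzyme; nearly all actives have a fitted effect of over 50% in size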
Target sequence (B2RXH2 1-337 limits assumed): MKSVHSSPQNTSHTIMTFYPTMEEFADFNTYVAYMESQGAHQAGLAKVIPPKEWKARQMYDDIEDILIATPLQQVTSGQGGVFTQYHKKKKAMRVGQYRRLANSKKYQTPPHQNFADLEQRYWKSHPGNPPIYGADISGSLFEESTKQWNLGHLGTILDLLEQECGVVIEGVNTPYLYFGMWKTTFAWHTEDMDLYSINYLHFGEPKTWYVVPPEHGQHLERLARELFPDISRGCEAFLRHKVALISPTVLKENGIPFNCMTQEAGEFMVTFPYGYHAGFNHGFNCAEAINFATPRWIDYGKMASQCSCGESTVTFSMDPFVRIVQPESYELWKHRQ
Starred values were filed as active, the others as inactive; ! = not confirmed by another sample; [ ] = dose if it differs, or a comment. An excerpt weighted towards active compounds, which were near 8.5% of everything screened. Unless noted, calls follow the shape of the dose curve; as a rule, active = well fitted inhibition curve with a large enough effect (not every such curve was filed as active); inconclusive = small, poorly fitted or top-dose-only effect, or another doubt; inactive = no such curve, though single readings can be large or run the other way. Unless noted, % is scaled to controls: 0 for no effect and ±100 for the full control effect.

Results for COC(=O)c1c(-c2ccccc2Cl)noc1/C=C/N(C)C ?
GoLoco inh red: -3%; Coupling enz: -11; ALDH1A1 inh: 1.3µM*; Sfp PPTase inh: -19%; NPSR antag: -27%; JMJD2E inh: inconclusive

How did CN(C)S(=O)(=O)N1CCC(Oc2cccc(C(=O)N3CCSCC3)c2)CC1 do in these assays?
Sfp PPTase inh: 14%

What do the screens show for `Cc1c2c(nc3ccccc13)CC(C)(C)CC2=O`?
GoLoco inh red: 1%; Coupling enz: 2; ALDH1A1 inh: 14µM*; Sfp PPTase inh: 27%; NPSR antag: 2%; JMJD2E inh: inconclusive

How did CCCCC1=CC2=CC(=O)C(C)(OC(=O)CC)C(=O)C2=CN1Cc1ccc2c(c1)OCO2 (configuration not stated) do in these assays?
GoLoco inh red: 14%[14.2 µM]; Coupling enz: -1; ALDH1A1 inh: 14%[13.5 µM]; Sfp PPTase inh: 20%; NPSR antag: -7%; JMJD2E inh: 18µM*!

What do the screens show for `Cc1cccc(Nc2nc3c(s2)CCCC3)c1`?
GoLoco inh red: 1%; Coupling enz: 5; ALDH1A1 inh: 20µM*; Sfp PPTase inh: -5%; NPSR antag: 45%; JMJD2E inh: 8%

How did O=C1COc2ccc(S(=O)(=O)N3CCCC3)cc2N1 do in these assays?
Coupling enz: 0; Sfp PPTase inh: 7%

Results for O=[N+]([O-])c1ccc(N2CCCC2)nc1N1CCCC1 ?
GoLoco inh red: 4%; Coupling enz: -3; ALDH1A1 inh: 1.4µM*; Sfp PPTase inh: -18%; NPSR antag: 34%; JMJD2E inh: -7%

Results for COc1ccc(CNC(=O)CCS(=O)(=O)c2cccc3nonc23)cc1 ?
GoLoco inh red: -1%; Coupling enz: -5; ALDH1A1 inh: 18µM*; Sfp PPTase inh: 2%; NPSR antag: -2%[46.1 µM]; JMJD2E inh: -11%

Results for COC(=O)C(C)N1C(=O)S/C(=C/c2cc(C)n(-c3ccccn3)c2C)C1=O (configuration not stated) ?
GoLoco inh red: 6%; Coupling enz: -16; ALDH1A1 inh: inconclusive; Sfp PPTase inh: 2%; NPSR antag: -7%[46.1 µM]; JMJD2E inh: -15%

How did O=C(/C=C/c1ccco1)Nc1ccccc1C(=O)Nc1cccc(C(=O)O)c1 do in these assays?
GoLoco inh red: -4%; Coupling enz: 1; Sfp PPTase inh: inconclusive; NPSR antag: 10%; JMJD2E inh: inconclusive

How did Cc1sc(-c2ccccn2)nc1OC(=O)c1ccc(F)cc1F do in these assays?
GoLoco inh red: -4%; Coupling enz: 0; ALDH1A1 inh: -8%; Sfp PPTase inh: 16µM*; NPSR antag: 7%; JMJD2E inh: -5%

How did Cc1c(NC(=S)N/C(=N/S(=O)(=O)c2ccccc2)c2ccccc2)c(=O)n(-c2ccccc2)n1C do in these assays?
GoLoco inh red: 6%; Coupling enz: -1; Sfp PPTase inh: -10%; NPSR antag: 7%; JMJD2E inh: 2%

Results for COc1cccc(CNc2ccc(F)c(Cl)c2)c1O ?
GoLoco inh red: -1%; Coupling enz: 0; ALDH1A1 inh: 5%; Sfp PPTase inh: 18%; NPSR antag: 10µM*; JMJD2E inh: inconclusive

How did O=S(=O)(Nc1ccc(F)cc1)N1CCOCC1 do in these assays?
Coupling enz: 3; Sfp PPTase inh: 16%

Results for Cc1csc(Nc2cccc3ccccc23)n1 ?
GoLoco inh red: 6%; Coupling enz: -6; ALDH1A1 inh: inconclusive; Sfp PPTase inh: 1%; NPSR antag: -24%; JMJD2E inh: inconclusive

What do the screens show for `Cc1cccc2cc(CN(Cc3ccccc3)C(=O)c3cccc(F)c3)c(Cl)nc12`?
GoLoco inh red: 7%; Coupling enz: 5; ALDH1A1 inh: 8.9µM*; Sfp PPTase inh: 4%; NPSR antag: inconclusive; JMJD2E inh: -1%

Results for Cc1c(C(=O)c2no[n+]([O-])c2C(=O)c2cnn(C)c2C)cnn1C ?
GoLoco inh red: -13%; Coupling enz: 4; ALDH1A1 inh: 0.89µM*; Sfp PPTase inh: -20%; NPSR antag: -30%[46.1 µM]; JMJD2E inh: 0%

How did COc1ccc(OC)c(NC(=O)C2CCCCC2C(=O)O)c1 (configuration not stated) do in these assays?
GoLoco inh red: -20%; Coupling enz: -2; ALDH1A1 inh: 6%; Sfp PPTase inh: 3%; NPSR antag: inconclusive; JMJD2E inh: -2%

How did COc1ccc(N/C=C2/Sc3ccccc3NC2=O)cc1 do in these assays?
GoLoco inh red: 53%; Coupling enz: -1; ALDH1A1 inh: 4µM*; Sfp PPTase inh: inconclusive; NPSR antag: -9%; JMJD2E inh: -3%

How did COc1ccc2nc3c(cc2c1)Cc1ccccc1-3 do in these assays?
GoLoco inh red: 6%; Coupling enz: -25; ALDH1A1 inh: inconclusive; Sfp PPTase inh: -6%; JMJD2E inh: inconclusive

How did O=c1[nH]c(S)nc2sc3c(c12)CCCC3 do in these assays?
GoLoco inh red: -22%; Coupling enz: 9; ALDH1A1 inh: 4.5µM*; Sfp PPTase inh: 45µM*; NPSR antag: -14%; JMJD2E inh: inconclusive

Results for CC(=O)c1cccc(NC(=O)C2CCN(C(=O)c3cccs3)CC2)c1 ?
Coupling enz: 1; Sfp PPTase inh: 2%

Results for COc1cc(CC(=O)N(C)CC(=O)Nc2ccc(Cl)c(C(F)(F)F)c2)cc(OC)c1OC ?
Coupling enz: -2; Sfp PPTase inh: 16%

What do the screens show for `COc1ccc(C(=O)CCC(=O)N2CCN(c3ccc([N+](=O)[O-])cc3)CC2)cc1`?
Coupling enz: -4; Sfp PPTase inh: -12%

How did Cc1ccc(S[C@@H](CCN2CC[C@H](C(C)(C)C)CCC2=O)c2ccccc2)cc1 do in these assays?
Coupling enz: 0; Sfp PPTase inh: -13%

What do the screens show for `N=c1n(CC(=O)c2ccc(Br)s2)c2ccccc2n1Cc1ccccc1`?
GoLoco inh red: 4%; Coupling enz: 1; Sfp PPTase inh: 14µM*; NPSR antag: inconclusive; JMJD2E inh: 2%

How did COc1nc(N)nc(N)c1NS(=O)(=O)c1ccc(C)cc1 do in these assays?
Sfp PPTase inh: 11%

Source: PubChem BioAssay (National Center for Advancing Translational Sciences (NCATS))
